About 83,000 compounds went through this panel and 20% of them were active in at least one assay; those are over-represented in the sample as a whole.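 Results are percent growth after 48 hours of single-concentration exposure. 100 means growth as in untreated cells, lower positive values show inhibition; negative values down to -100 show cell death.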 Calls of active or inactive are those of the source. The calls were made as follows: active = growth percent below 10; inactive = the rest.
Key:
Experiment in all cases: NCI-60 one-dose screen, 48 h (100 = growth as untreated, 0 = no growth, -100 = all killed)
Settings in all cases: 10 µM
SK-MEL-2 melanoma = system: SK-MEL-2 melanoma
EKVX NSCLC = system: EKVX NSCLC
SN12C renal = system: SN12C renal
UO-31 renal = system: UO-31 renal
TK-10 renal = system: TK-10 renal
ACHN renal = system: ACHN renal
CAKI-1 renal = system: CAKI-1 renal
CCRF-CEM leukemia = system: CCRF-CEM leukemia
MOLT-4 leukemia = system: MOLT-4 leukemia
SR leukemia = system: SR leukemia
RPMI-8226 leukemia = system: RPMI-8226 leukemia
OVCAR-8 ovarian = system: OVCAR-8 ovarian
OVCAR-5 ovarian = system: OVCAR-5 ovarian
OVCAR-4 ovarian = system: OVCAR-4 ovarian
SK-OV-3 ovarian = system: SK-OV-3 ovarian
IGROV1 ovarian = system: IGROV1 ovarian
OVCAR-3 ovarian = system: OVCAR-3 ovarian
HS 578T breast = system: HS 578T breast
NCI/ADR-RES ovarian = system: NCI/ADR-RES ovarian
A498 renal = system: A498 renal

Measured: growth

COc1cccc2nc(Nc3cccc(NC(=O)c4ccc(CN5CCCN(C)CC5)c(C(F)(F)F)c4)c3)ccc12
active: SK-MEL-2 melanoma -87.4% | EKVX NSCLC -98.9% | SN12C renal -79.9% | UO-31 renal -97.2% | TK-10 renal -89.4% | ACHN renal -100% | CAKI-1 renal -100% | CCRF-CEM leukemia -54.3% | MOLT-4 leukemia -42.8% | SR leukemia -27.1% | RPMI-8226 leukemia -39.4% | OVCAR-8 ovarian -69.3% | OVCAR-5 ovarian -100% | OVCAR-4 ovarian -84.4% | SK-OV-3 ovarian -72.8% | IGROV1 ovarian -85.2% | OVCAR-3 ovarian -58.6% | HS 578T breast -61.7% | NCI/ADR-RES ovarian -77.9%

CCCCSc1nc(Nc2ccc(/C(C)=N/NC(N)=S)cc2)c(C#N)c(-c2ccccc2)n1
inactive: SK-MEL-2 melanoma 90.4% | EKVX NSCLC 62.5% | SN12C renal 19.8% | UO-31 renal 11.8% | TK-10 renal 48.8% | ACHN renal 14.3% | CAKI-1 renal 33.5% | CCRF-CEM leukemia 49.2% | SR leukemia 61.6% | RPMI-8226 leukemia 47.3% | OVCAR-8 ovarian 15.1% | OVCAR-5 ovarian 60.4% | SK-OV-3 ovarian 108% | IGROV1 ovarian 57.6% | HS 578T breast 43.6% | NCI/ADR-RES ovarian 25.3%
active: OVCAR-4 ovarian 5.32%

CC(=C(c1ccc(OCCN2CCCCCC2)cc1)c1ccc(OCCN2CCCCCC2)cc1)c1ccc(Cl)cc1
active: SK-MEL-2 melanoma -91.7% | EKVX NSCLC -89.3% | SN12C renal -92.4% | UO-31 renal -100% | TK-10 renal -98% | ACHN renal -100% | CAKI-1 renal -100% | CCRF-CEM leukemia -61.5% | OVCAR-8 ovarian -95.3% | OVCAR-5 ovarian -100% | OVCAR-4 ovarian -96.3% | SK-OV-3 ovarian -100% | IGROV1 ovarian -94.1% | OVCAR-3 ovarian -92.6% | HS 578T breast -48% | NCI/ADR-RES ovarian -97.7%

COc1ccc(-c2ccc(SCC(=O)Nc3ccc(C#N)cc3)nn2)cc1
inactive: SK-MEL-2 melanoma 114% | EKVX NSCLC 95.1% | SN12C renal 95% | UO-31 renal 75.4% | ACHN renal 80.1% | CAKI-1 renal 81.4% | A498 renal 124% | CCRF-CEM leukemia 95.9% | MOLT-4 leukemia 94.4% | SR leukemia 89.2% | RPMI-8226 leukemia 91% | OVCAR-8 ovarian 88.8% | OVCAR-5 ovarian 101% | OVCAR-4 ovarian 83.8% | SK-OV-3 ovarian 91.6% | IGROV1 ovarian 88.4% | OVCAR-3 ovarian 121% | HS 578T breast 67.8% | NCI/ADR-RES ovarian 83.7%

NS(=O)(=O)c1ccc(NC(=O)CSc2ccc(-c3ccccc3)nn2)c(Br)c1
inactive: SK-MEL-2 melanoma 95.8% | EKVX NSCLC 70.1% | SN12C renal 57.4% | UO-31 renal 75.1% | ACHN renal 54.2% | CAKI-1 renal 84.5% | A498 renal 120% | CCRF-CEM leukemia 89.9% | MOLT-4 leukemia 95.6% | SR leukemia 85.9% | RPMI-8226 leukemia 83% | OVCAR-8 ovarian 38.3% | OVCAR-5 ovarian 90.4% | OVCAR-4 ovarian 53.8% | SK-OV-3 ovarian 98.7% | IGROV1 ovarian 93.8% | OVCAR-3 ovarian 24.9% | HS 578T breast 41.1% | NCI/ADR-RES ovarian 81.6%

C=C1CCC2C3(C)COC(c4c(F)cccc4F)OC3CCC2(C)C1CC(O)C1=CCOC1=O (stereo unspecified)
active: ACHN renal 3.02%
inactive: SK-MEL-2 melanoma 52.4% | EKVX NSCLC 85.7% | SN12C renal 34.9% | UO-31 renal 50% | TK-10 renal 105% | CAKI-1 renal 72.5% | CCRF-CEM leukemia 17.7% | MOLT-4 leukemia 53.7% | SR leukemia 32.8% | RPMI-8226 leukemia 12.6% | OVCAR-5 ovarian 82.9% | OVCAR-4 ovarian 60.2% | SK-OV-3 ovarian 100% | IGROV1 ovarian 59.3% | OVCAR-3 ovarian 38.2% | HS 578T breast 76.1% | NCI/ADR-RES ovarian 11.6%

Cc1ccc(NCC(=O)Nn2c(COc3ccccc3)nc3ccccc3c2=O)cc1
inactive: SK-MEL-2 melanoma 87.2% | EKVX NSCLC 84.6% | SN12C renal 40.4% | UO-31 renal 80.8% | TK-10 renal 86.9% | ACHN renal 72.8% | CAKI-1 renal 44.3% | CCRF-CEM leukemia 101% | MOLT-4 leukemia 106% | RPMI-8226 leukemia 85.9% | OVCAR-8 ovarian 60.1% | OVCAR-5 ovarian 92.3% | OVCAR-4 ovarian 25.4% | SK-OV-3 ovarian 52.8% | IGROV1 ovarian 82.4% | OVCAR-3 ovarian 75.4% | HS 578T breast 66.1% | NCI/ADR-RES ovarian 72.6%

COc1cc(NC(=O)c2cc(-c3ccc(F)cc3F)ccc2O)cc(OC)c1OC
inactive: EKVX NSCLC 50% | SN12C renal 18.6% | TK-10 renal 33% | ACHN renal 55.9% | CAKI-1 renal 30.6% | CCRF-CEM leukemia 25.6% | MOLT-4 leukemia 10.6% | RPMI-8226 leukemia 12% | OVCAR-8 ovarian 48% | OVCAR-5 ovarian 111% | OVCAR-4 ovarian 17.3% | SK-OV-3 ovarian 34.5% | IGROV1 ovarian 38% | OVCAR-3 ovarian 26.1% | HS 578T breast 26.1% | NCI/ADR-RES ovarian 41.5%
active: SK-MEL-2 melanoma -5.57% | UO-31 renal 9.27%

CC(C)Sc1nc(NC2CC2)c(C#N)c(-c2ccccc2)n1
inactive: SK-MEL-2 melanoma 97.7% | EKVX NSCLC 77.4% | SN12C renal 77.5% | UO-31 renal 79.4% | TK-10 renal 92.9% | ACHN renal 53.5% | CAKI-1 renal 56.8% | CCRF-CEM leukemia 96.3% | MOLT-4 leukemia 102% | SR leukemia 99.8% | RPMI-8226 leukemia 94.2% | OVCAR-5 ovarian 92% | OVCAR-4 ovarian 27.6% | SK-OV-3 ovarian 88.8% | IGROV1 ovarian 74% | OVCAR-3 ovarian 86.5% | HS 578T breast 71.7% | NCI/ADR-RES ovarian 57.6%

COc1ccc2[nH]cc(/C=N/Nc3cccc(Cl)n3)c2c1
inactive: SK-MEL-2 melanoma 92% | EKVX NSCLC 44.2% | SN12C renal 38.7% | UO-31 renal 33.5% | TK-10 renal 91.1% | ACHN renal 47.8% | CAKI-1 renal 46.7% | MOLT-4 leukemia 14.8% | SR leukemia 17.1% | OVCAR-8 ovarian 57.9% | OVCAR-5 ovarian 77.4% | OVCAR-4 ovarian 59.8% | SK-OV-3 ovarian 91.4% | OVCAR-3 ovarian 17.4% | HS 578T breast 49.9% | NCI/ADR-RES ovarian 22.2%
active: CCRF-CEM leukemia 9.72% | RPMI-8226 leukemia -0.856% | IGROV1 ovarian 5.42%

CN1CCN(c2ccc(C(=O)/C=C/c3ccc(OC(F)F)cc3)cc2)CC1
active: MOLT-4 leukemia 0.533% | SR leukemia 6.8% | RPMI-8226 leukemia 5.53%
inactive: SK-MEL-2 melanoma 111% | EKVX NSCLC 80.1% | SN12C renal 26.4% | UO-31 renal 31.4% | ACHN renal 65.5% | CAKI-1 renal 65.8% | A498 renal 51.6% | CCRF-CEM leukemia 21.9% | OVCAR-8 ovarian 44.8% | OVCAR-5 ovarian 80.3% | OVCAR-4 ovarian 59% | SK-OV-3 ovarian 76% | IGROV1 ovarian 27.5% | OVCAR-3 ovarian 38.4% | HS 578T breast 63.8% | NCI/ADR-RES ovarian 54.7%

O=C(c1ccc([N+](=O)[O-])c([N+](=O)[O-])c1O)n1[nH]c(=O)c2ccccc2c1=O
inactive: SK-MEL-2 melanoma 76.1% | EKVX NSCLC 66.4% | SN12C renal 70.2% | TK-10 renal 120% | ACHN renal 76.6% | CAKI-1 renal 82.4% | A498 renal 133% | CCRF-CEM leukemia 30.5% | MOLT-4 leukemia 36.3% | RPMI-8226 leukemia 26.6% | OVCAR-8 ovarian 55.5% | OVCAR-5 ovarian 110% | OVCAR-4 ovarian 78.3% | SK-OV-3 ovarian 102% | IGROV1 ovarian 94.6% | OVCAR-3 ovarian 25.8% | HS 578T breast 77.4% | NCI/ADR-RES ovarian 35.5%

O=C(c1ccc(O)cc1)C1[C@H](c2ccc(Br)cc2)[C@@H](c2ccccc2)NC12C(=O)Nc1ccccc12 (stereo partly specified)
inactive: SK-MEL-2 melanoma 55.7% | EKVX NSCLC 28% | SN12C renal 23.5% | UO-31 renal 18.9% | CAKI-1 renal 22.6% | CCRF-CEM leukemia 36.3% | MOLT-4 leukemia 16.3% | RPMI-8226 leukemia 23% | OVCAR-8 ovarian 32.4% | OVCAR-5 ovarian 58.7% | SK-OV-3 ovarian 77.3% | IGROV1 ovarian 25.8% | OVCAR-3 ovarian 15% | HS 578T breast 28.5% | NCI/ADR-RES ovarian 22.4%
active: ACHN renal 6.89%

S=c1nc(-c2ccccc2)cc(-c2cc3ccccc3nc2Cl)[nH]1
inactive: SK-MEL-2 melanoma 37.5% | EKVX NSCLC 70% | SN12C renal 88.3% | TK-10 renal 162% | ACHN renal 77.7% | CAKI-1 renal 57.2% | A498 renal 126% | CCRF-CEM leukemia 43.5% | MOLT-4 leukemia 30.8% | RPMI-8226 leukemia 76.3% | OVCAR-8 ovarian 76.1% | OVCAR-5 ovarian 110% | OVCAR-4 ovarian 91.7% | SK-OV-3 ovarian 75% | IGROV1 ovarian 82.8% | OVCAR-3 ovarian 76.7% | HS 578T breast 57.6% | NCI/ADR-RES ovarian 49.1%

Cc1noc2c(Cc3ccccc3)nn(CC(=O)N/N=C/c3ccc(Br)cc3)c(=O)c12
inactive: SK-MEL-2 melanoma 106% | EKVX NSCLC 65.8% | CAKI-1 renal 58.4% | CCRF-CEM leukemia 96.8% | MOLT-4 leukemia 93.9% | SR leukemia 90.6% | OVCAR-5 ovarian 62.5% | SK-OV-3 ovarian 43.8% | IGROV1 ovarian 53.4% | HS 578T breast 30.7% | NCI/ADR-RES ovarian 58%
active: SN12C renal 8.51% | UO-31 renal -32.3% | ACHN renal 6.21% | A498 renal -62.4% | OVCAR-8 ovarian 9.24% | OVCAR-4 ovarian -61.9% | OVCAR-3 ovarian -33.6%

O=C1Nc2ccc(Cl)cc2/C1=C/c1ccc(OCc2ccc(Br)cc2F)cc1
active: ACHN renal 3.32% | A498 renal 4.76% | OVCAR-8 ovarian 5.33% | OVCAR-4 ovarian -20.5% | OVCAR-3 ovarian 0.51% | HS 578T breast -0.705%
inactive: SK-MEL-2 melanoma 80% | EKVX NSCLC 41% | SN12C renal 34.2% | TK-10 renal 18.6% | CAKI-1 renal 28.9% | CCRF-CEM leukemia 43.1% | MOLT-4 leukemia 63.5% | RPMI-8226 leukemia 44.7% | OVCAR-5 ovarian 70.6% | SK-OV-3 ovarian 25.1% | IGROV1 ovarian 39.2% | NCI/ADR-RES ovarian 13.1%

O=C1Nc2cc(Cl)ccc2/C1=C/c1cccc(OCc2ccc(Br)cc2F)c1
active: SK-MEL-2 melanoma -20% | CCRF-CEM leukemia -15.9% | MOLT-4 leukemia 0.0252% | RPMI-8226 leukemia -20.1% | OVCAR-8 ovarian -15.8% | OVCAR-3 ovarian -39% | HS 578T breast -10.1% | NCI/ADR-RES ovarian -35.1%
inactive: EKVX NSCLC 10.5% | SN12C renal 17.6% | TK-10 renal 77.9% | ACHN renal 30.8% | CAKI-1 renal 26.9% | A498 renal 60% | OVCAR-5 ovarian 30.2% | OVCAR-4 ovarian 39.1% | SK-OV-3 ovarian 40.7% | IGROV1 ovarian 20.2%
